Among the data in PubChem BioAssay (NCATS) are Potency and max response values, retold here.

Several values for one entry are separate records, joined by “and”; a condition that tells them apart may be missing. Equal entries are not always repeated. Inconclusive results are not listed. Unmarked numbers belong to inactive results. Activity calls are given as the source filed them. Calls follow the shape of the dose curve; as a rule, active = well fitted curve in the direction sought with a large enough effect; inconclusive = small, poorly fitted or top-dose-only effect, or another doubt; inactive = no such curve, though single readings can be large or run the other way.
% is scaled to controls: 0 for no effect and ±100 for the full control effect; potency is read from the fitted curve at half-maximal effect.

This assay can be described thus: qHTS Assay for Identifying Gametocytocidal Compounds (AID 743244).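 As to max response: actives lower the fluorescent signal which means gametocytes are killed.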 To be noted: P. falciparum 3D7 stage III-V gametocytes, alamarBlue, 72 h; max response: active compounds read low. The gist of the method:
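A resazurin-based viability read-out was applied to mature P. falciparum gametocytes: 72 h compound treatment, then 24 h dye incubation, with falling fluorescence signalling gametocytocidal effect.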
On the technique in general: Quantitative high-throughput screening tests each substance at several concentrations.
Consider `Oc1c(Cl)cc(Cl)c2cccnc12`, for which the Potency was 7.08 µM (active). On to `Nc1nc(F)nc2c1ncn2[C@@H]1O[C@H](CO)[C@@H](O)[C@@H]1O`, for which the max response is 0.368% and 0.376%. For the compound `CN1CCN(c2c(F)cc3c(=O)c(C(=O)O)cn(CCF)c3c2F)CC1`, the max response is 1.63%. On to `COc1ccc(C(=O)CC(=O)c2ccc(C(C)(C)C)cc2)cc1`, for which the max response is 7.37%. In the case of `CCOc1cc(N)c(Cl)cc1C(=O)NCC1CN(Cc2ccc(F)cc2)CCO1` (stereo not given), the max response was 1.28%. On to `NS(=O)(=O)c1cc2c(cc1Cl)NC(C(Cl)Cl)NS2(=O)=O` (stereo not given), for which the max response is 6.12%. Regarding `Cc1cccc(N(C)C(=S)Oc2ccc3ccccc3c2)c1`, the max response is 6.54%.

On to `COC(=O)Nc1nc2ccc(S(=O)c3ccccc3)cc2[nH]1` (stereo not given), for which the max response is 20.6%. As to `CN(Cc1cc(Br)cc(Br)c1N)C1CCCCC1`, the max response is -1.96%.

With `CCOC(=O)c1ccc(C#Cc2ccc3c(c2)C(C)(C)CCS3)nc1`, the max response is 32%. As to `C[C@@H](CN1CC(=O)NC(=O)C1)N1CC(=O)NC(=O)C1`, the max response is 9.49%. Take `CCC(=O)O[C@]1(C(=O)SCF)[C@H](C)C[C@H]2[C@@H]3C[C@H](F)C4=CC(=O)C=C[C@]4(C)[C@@]3(F)[C@@H](O)C[C@@]21C`: the max response is -5%.

Take `CC(=O)[C@H]1CC[C@H]2[C@@H]3CC=C4C[C@@H](O)CC[C@]4(C)[C@H]3CC[C@]12C`: the max response was 11.7%.

As for `CN(CCOc1ccc(CC2SC(=O)NC2=O)cc1)c1ccccn1` (stereo not given), the max response was 11.4%. As for `CCN(C)C(=O)Oc1cccc([C@H](C)N(C)C)c1`, the max response was -3.35%.
